Measured values as given in PubChem BioAssay (NCI).
This is part of a sample that, as a whole, favours compounds with a hit. Of some 83,000 tested, about 20% had one in any assay.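 Each cell line was grown in a 96-well plate and treated with one concentration of compound for 48 hours. Values below 10 were considered active.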 Unmarked numbers belong to inactive results. Calls of active or inactive are those of the source.

Legend:
Assay in all cases: NCI-60 one-dose screen, 48 h (100 = growth as untreated, 0 = no growth, -100 = all killed)
SK-MEL-2 melanoma = details: 10 µM unless noted
SN12C renal = details: 10 µM unless noted
UO-31 renal = details: 10 µM unless noted
TK-10 renal = details: 10 µM unless noted
ACHN renal = details: 10 µM unless noted
CAKI-1 renal = details: 10 µM unless noted
CCRF-CEM leukemia = details: 10 µM
MOLT-4 leukemia = details: 10 µM unless noted
SR leukemia = details: 10 µM unless noted
RPMI-8226 leukemia = details: 10 µM unless noted
OVCAR-8 ovarian = details: 10 µM unless noted
OVCAR-5 ovarian = details: 10 µM unless noted
OVCAR-4 ovarian = details: 10 µM unless noted
SK-OV-3 ovarian = details: 10 µM unless noted
IGROV1 ovarian = details: 10 µM unless noted
OVCAR-3 ovarian = details: 10 µM unless noted
HS 578T breast = details: 10 µM unless noted
NCI/ADR-RES ovarian = details: 10 µM unless noted
A498 renal = details: 10 µM unless noted

For O=C(/C=C\c1ccccc1Cl)c1ccccc1, the growth (SK-MEL-2 melanoma) was 128%, the growth (SN12C renal) was 102% and the growth (UO-31 renal) was 71.5%. It also gave a growth (TK-10 renal) of 111%, a growth (ACHN renal) of 92.5% and a growth (CAKI-1 renal) of 90.8%. For the same molecule, the growth (CCRF-CEM leukemia) was -16.3% (active), the growth (MOLT-4 leukemia) was 91.8% and the growth (SR leukemia) was 67.6%. It also gave a growth (RPMI-8226 leukemia) of 66%, a growth (OVCAR-8 ovarian) of 104% and a growth (OVCAR-5 ovarian) of 89.8%. The growth (OVCAR-4 ovarian) was 89.8%, the growth (SK-OV-3 ovarian) was 107% and the growth (IGROV1 ovarian) was 111%. It also gave a growth (OVCAR-3 ovarian) of 99.5%, a growth (HS 578T breast) of 111% and a growth (NCI/ADR-RES ovarian) of 101%.
With CC(=O)C(CO)C(=O)Nc1ccccc1 (centres undefined) the growth (SK-MEL-2 melanoma) was 90.4%, the growth (SN12C renal) was 101% and the growth (UO-31 renal) was 106%. The growth (TK-10 renal) was 109%, the growth (ACHN renal) was 93.3% and the growth (CAKI-1 renal) was 94.8%. It also gave a growth (CCRF-CEM leukemia) of 99.2%, a growth (MOLT-4 leukemia) of 102% and a growth (SR leukemia) of 94.8%. The growth (RPMI-8226 leukemia) was 103%, the growth (OVCAR-8 ovarian) was 109% and the growth (OVCAR-5 ovarian) was 102%. It also gave a growth (OVCAR-4 ovarian) of 98%, a growth (SK-OV-3 ovarian) of 93.8% and a growth (IGROV1 ovarian) of 105%. The growth (OVCAR-3 ovarian) was 110%, the growth (HS 578T breast) was 118% and the growth (NCI/ADR-RES ovarian) was 103%.
Molecule CCCCCCCCCCN1CC2CCCCC2C1 (centres undefined) has a growth (SK-MEL-2 melanoma) of 95.2%, a growth (SN12C renal) of 75.7% and a growth (UO-31 renal) of 65.5%. The growth (TK-10 renal) was 81.4%, the growth (ACHN renal) was 80.1% and the growth (CCRF-CEM leukemia) was 46.1%. The growth (MOLT-4 leukemia) was 50.2%, the growth (SR leukemia) was 12.9% and the growth (RPMI-8226 leukemia) was 51.6%. For the same molecule, the growth (OVCAR-8 ovarian) was 94%, the growth (OVCAR-5 ovarian) was 66.2% and the growth (OVCAR-4 ovarian) was 49.1%. It also gave a growth (SK-OV-3 ovarian) of 83.8%, a growth (IGROV1 ovarian) of 90% and a growth (OVCAR-3 ovarian) of 77.9%. The growth (HS 578T breast) was 84.4% and the growth (NCI/ADR-RES ovarian) was 83.8%.
For O=C(O)COc1ccc([N+](=O)[O-])cc1Cl, the growth (SK-MEL-2 melanoma) was 107%, the growth (SN12C renal) was 88.7% and the growth (UO-31 renal) was 105%. It also gave a growth (TK-10 renal) of 103%, a growth (ACHN renal) of 102% and a growth (A498 renal) of 115%. For the same molecule, the growth (CCRF-CEM leukemia) was 88.8%, the growth (MOLT-4 leukemia) was 99.2% and the growth (SR leukemia) was 97.6%. The growth (RPMI-8226 leukemia) was 94.2%, the growth (OVCAR-8 ovarian) was 110% and the growth (OVCAR-5 ovarian) was 102%. For the same molecule, the growth (OVCAR-4 ovarian) was 106%, the growth (SK-OV-3 ovarian) was 98.7% and the growth (IGROV1 ovarian) was 100%. For the same molecule, the growth (OVCAR-3 ovarian) was 123% and the growth (NCI/ADR-RES ovarian) was 107%.
For CCn1cnc(C[C@H](NC(=O)[C@@H](NC(=O)Nc2cc(C(F)(F)F)cc(C(F)(F)F)c2)C(C)C)C(=O)OC)c1, the growth (SK-MEL-2 melanoma) was -86% [100 µM] (active), the growth (SN12C renal) was -86.8% [100 µM] (active) and the growth (UO-31 renal) was -97% [100 µM] (active). The growth (TK-10 renal) was -98.7% [100 µM] (active), the growth (ACHN renal) was -98.7% [100 µM] (active) and the growth (A498 renal) was -89.5% [100 µM] (active). The growth (MOLT-4 leukemia) was -54.9% [100 µM] (active), the growth (SR leukemia) was -35.5% [100 µM] (active) and the growth (RPMI-8226 leukemia) was -52.4% [100 µM] (active). The growth (OVCAR-8 ovarian) was -81.6% [100 µM] (active), the growth (OVCAR-5 ovarian) was -94.9% [100 µM] (active) and the growth (OVCAR-4 ovarian) was -96.2% [100 µM] (active). The growth (SK-OV-3 ovarian) was -100% [100 µM] (active), the growth (IGROV1 ovarian) was -71.5% [100 µM] (active) and the growth (OVCAR-3 ovarian) was -89.5% [100 µM] (active). The growth (HS 578T breast) was 7.39% [100 µM] (active) and the growth (NCI/ADR-RES ovarian) was 0.865% [100 µM] (active).
For COC(=O)c1cc(Nc2ccc(O)c3c2C(=O)c2c([N+](=O)[O-])ccc(O)c2C3=O)cc(C(=O)OC)c1, the growth (SK-MEL-2 melanoma) was 10.6%, the growth (SN12C renal) was 70.5% and the growth (UO-31 renal) was 67.1%. For the same molecule, the growth (TK-10 renal) was 60.4%, the growth (ACHN renal) was 90.5% and the growth (A498 renal) was 93.8%. For the same molecule, the growth (CCRF-CEM leukemia) was 23%, the growth (MOLT-4 leukemia) was 25.5% and the growth (SR leukemia) was 2.02% (active). For the same molecule, the growth (RPMI-8226 leukemia) was 17.9%, the growth (OVCAR-8 ovarian) was 65.1% and the growth (OVCAR-5 ovarian) was 50.4%. For the same molecule, the growth (OVCAR-4 ovarian) was 80.5%, the growth (SK-OV-3 ovarian) was 82.3% and the growth (IGROV1 ovarian) was 85.9%. For the same molecule, the growth (OVCAR-3 ovarian) was 54.7% and the growth (NCI/ADR-RES ovarian) was 71.2%.
In the case of CC(O)c1cc[cH-]c1.[Fe+2].c1cc[cH-]c1 (centres undefined), the growth (SK-MEL-2 melanoma) is reported as 109%, the growth (SN12C renal) is reported as 98.9% and the growth (UO-31 renal) is reported as 86.5%. The growth (ACHN renal) was 89.8%, the growth (CAKI-1 renal) was 88% and the growth (A498 renal) was 103%. For the same molecule, the growth (MOLT-4 leukemia) was 89.3%, the growth (SR leukemia) was 90.2% and the growth (RPMI-8226 leukemia) was 102%. For the same molecule, the growth (OVCAR-8 ovarian) was 100%, the growth (OVCAR-5 ovarian) was 100% and the growth (OVCAR-4 ovarian) was 114%. It also gave a growth (SK-OV-3 ovarian) of 99.6%, a growth (IGROV1 ovarian) of 106% and a growth (OVCAR-3 ovarian) of 108%. It also gave a growth (HS 578T breast) of 104% and a growth (NCI/ADR-RES ovarian) of 102%.
CN1NC(c2ccccc2)NN(C)C1=O showed a growth (SK-MEL-2 melanoma) of 110%, a growth (SN12C renal) of 98.4% and a growth (UO-31 renal) of 67.8%. It also gave a growth (TK-10 renal) of 114%, a growth (ACHN renal) of 95.1% and a growth (CAKI-1 renal) of 85.4%. The growth (A498 renal) was 119%, the growth (RPMI-8226 leukemia) was 105% and the growth (OVCAR-8 ovarian) was 103%. It also gave a growth (OVCAR-5 ovarian) of 109%, a growth (OVCAR-4 ovarian) of 101% and a growth (SK-OV-3 ovarian) of 104%. The growth (IGROV1 ovarian) was 109%, the growth (OVCAR-3 ovarian) was 112% and the growth (HS 578T breast) was 113%. The growth (NCI/ADR-RES ovarian) was 101%.
For CC(Br)c1nc2ccccc2cc1C(N)=O (centres undefined), the growth (SK-MEL-2 melanoma) was 110%, the growth (SN12C renal) was 90.5% and the growth (UO-31 renal) was 92.6%. For the same molecule, the growth (TK-10 renal) was 96.8%, the growth (ACHN renal) was 109% and the growth (A498 renal) was 94.7%. For the same molecule, the growth (CCRF-CEM leukemia) was 84.5%, the growth (MOLT-4 leukemia) was 86.4% and the growth (SR leukemia) was 74.9%. The growth (RPMI-8226 leukemia) was 100%, the growth (OVCAR-8 ovarian) was 112% and the growth (OVCAR-5 ovarian) was 108%. For the same molecule, the growth (OVCAR-4 ovarian) was 109%, the growth (SK-OV-3 ovarian) was 95.3% and the growth (IGROV1 ovarian) was 108%. It also gave a growth (OVCAR-3 ovarian) of 105% and a growth (NCI/ADR-RES ovarian) of 109%.
